Bioassay records from PubChem.
HIF act: HIF pathway transcriptional activators, primary screen, cell-based, U2OS HRE-luciferase, luminescence; activation, % at 7.5 µM (by protocol); AID 1910, 2009; hit rate 0.32% among 300,000; U2OS HRE-luciferase reporter; normalized: DMSO 0%, desferrioxamine 100%;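 active means mean activation of at least 10% of the iron chelator positive control signal, with at least half of replicates also reaching 10%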
proKLK7 act: proKLK7 zymogen activators, primary screen, biochemical, fluorescence intensity; AID 652039, 2013; activation, % at 7 µM; purified proKLK7, EDANS-DABCYL substrate fluorescence; 100% is mature enzyme control, 0% vehicle; hit rate 0.9% among 370,000;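 active means activation above the mean of all tested compounds plus 3 SD, computed per campaign excluding outliers beyond control limits, cut at about 13% in these data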
Target sequence (P49862 whole entry, looked up): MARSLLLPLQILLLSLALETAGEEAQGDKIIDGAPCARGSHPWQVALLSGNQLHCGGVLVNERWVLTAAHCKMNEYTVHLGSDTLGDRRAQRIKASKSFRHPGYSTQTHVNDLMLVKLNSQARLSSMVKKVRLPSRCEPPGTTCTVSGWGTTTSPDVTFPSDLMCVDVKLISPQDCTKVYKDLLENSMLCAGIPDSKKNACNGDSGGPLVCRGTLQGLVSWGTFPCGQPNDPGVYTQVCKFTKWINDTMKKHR
NPR1 activator: GC-A stimulated cGMP production enhancers – HEK293 GC-A cells, cGMP TR-FRET, EC30 ANP, primary screen | Atrial natriuretic peptide receptor 1 (Homo sapiens), P16066 | 0% at EC30 ANP, 100% saturating ANP | activation, % at 10 µM | hit rate 0.14% among 370,000 | AID 1671463, 2021; in the data active means activation above about 40%
GC-B act: human GC-B receptor activators, primary screen, HEK293 GC-B cells, cGMP TR-FRET, EC30 CNP; Atrial natriuretic peptide receptor 2 (Homo sapiens), P20594; AID 1920062, 2024; 0% at EC30 CNP, 100% saturating CNP; hit rate 0.11% among 370,000; activation, % at 10 µM;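 active means activation at 10 µM reaching about 35% in either raw or pattern-adjusted values, limit read from the data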
Active calls of the source: *; / = not tested or not shown. A selection: hits, their analogues and other compounds. The true share with any hit is near 1.3%.

SMILES	HIF act	proKLK7 act	NPR1 activator	GC-B act
CCN(CC)c1ccc2cc(NC(=O)CCC(=O)O)c(=O)oc2c1	-4	78*	3	-4
O=C(N[C@H]1CCCCNC1=O)c1cc(COc2ccc(F)cc2F)on1	2	0	66*	6
CCN1C(=O)c2cccc3c(S(=O)(=O)Nc4ccccn4)ccc1c23	1	19*	-1	2
CC1CCN(Cc2c(O)ccc3c2O/C(=C\c2ccco2)C3=O)CC1	0	/	/	/
Cn1c(/C=C/c2ccccc2)nc2ccccc21	-4	7	-1	-7
CCOC(=O)Cc1cc(=O)n2[nH]c(C)c(-c3ccccc3)c2n1	-2	-1	36	43*
C=C(C)CSc1nc2sc(C)c(C)c2c(=O)n1C	/	0	-1	1
FC(F)(F)c1cnc(N2CCCN(C(=S)Nc3ccccc3)CC2)c(Cl)c1	0	0	1	0
C(=N\Nc1ncnc2sc3c(c12)CCC3)/c1ccncc1	0	0	2	3
CN1CCN(Cc2cc(COCc3ccccc3)c3cccnc3c2O)CC1	221*	0	/	/
O=C(OCc1ccccc1)[C@H](Cc1ccccc1)NC(=O)[C@@H]1CC=C[C@@H]2CCN(CCc3ccccc3)C(=O)[C@@H]21	/	/	-2	-9
CC1CC(C)CN(S(=O)(=O)c2ccc3c(c2)oc(=O)n3CC(=O)NCCCOC(C)C)C1 (stereo not given)	31*	1	0	-4
O=C(Nc1cccc(Cl)c1)Nc1cccc(C(=O)O)c1	12*	0	4	2
O=C(C1=C[C@@H](C2CC2)C[C@@H](OCCCCO)O1)N1CCN(Cc2ccc3c(c2)OCO3)CC1	40*	0	0	1
O=C(Nc1ccccc1)Nc1cccc(-c2cn3cccnc3n2)c1	1	1	9	9
COC(=O)c1ccc2nc(-c3ccc(F)cc3)c(Cc3cccc(F)c3)n2c1	/	-2	28	39*
COc1cccc(/C=N/NC(=O)c2ccc([N+](=O)[O-])cc2Cl)c1O	11*	0	-5	-1
O=C(N/N=C/c1cc([N+](=O)[O-])ccc1O)c1cccc2cc[nH]c12	27*	-1	-14	-6
O=C(Nc1nc2ccccc2s1)c1cccc(N2C(=O)CCC2=O)c1	2	0	44*	0
CCOc1ccc(-n2c(COc3ccccc3)nnc2SCc2nc3ccccc3[nH]2)cc1	/	0	-12	-6
O=C1C=C(c2ccc3[nH]ccc3c2)CCC1	4	0	-1	-4
CCc1cc(=O)oc2cc(C)c(CN3CCCC(C)C3)c(O)c12 (stereo not given)	0	0	3	-5
COC(=O)[C@H](C(C)C)N(CCc1cn(Cc2ccccc2)nn1)S(=O)(=O)c1ccccc1Br	/	1	0	4
CCCCNc1c(-c2ccc(SC(C)CC)c(OC)c2)nc2ccc(Cl)cn12 (stereo not given)	/	-21	40*	21
O=C(COc1ccc2ccc(=O)oc2c1)NC(Cc1ccc(Cl)cc1)C(=O)O (stereo not given)	0	1	2	-2
SMILES	HIF act	proKLK7 act	NPR1 activator	GC-B act
COc1cc(O)c(C(CC(=O)N2CCCC(C)C2)c2ccccc2)c(OC)c1 (stereo not given)	/	/	-24	-22
COC(=O)[C@H]1C[C@@]2(N3CCCC3)c3ccccc3N(C(=O)OC(C)(C)C)[C@H]2N1C(=O)OC(C)(C)C	/	0	-31	-32
Cc1c(/C=N/NC(=O)c2cccnc2)c2ccccc2n1Cc1ccccc1	0	0	58*	29
CCNC(=S)N1CCc2cc(OC)c(OC)cc2C1COc1ccc(OC)cc1 (stereo not given)	-1	0	4	1
COc1ccc2nc(-c3cccc(N)c3)[nH]c2c1	13*	3	3	6
CC1CN(c2ccc([N+](=O)[O-])c(NCCOc3ccccc3)c2)CCN1 (stereo not given)	0	0	44*	22
CCOc1cccc(/C=N/NC(=O)c2ccc3c(c2)OCCO3)c1O	12*	-7	0	3
O=c1c2ccccc2nc(COc2ccccc2)n1/N=C/c1ccc(O)cc1O	61*	-3	-31	-23
CCCCOCCCNC(=O)C[C@H]1C[C@@]2(C(=O)OC)C(=C[C@H](C3CCCC3)O[C@@H]2C)N(Cc2ccco2)C1=O	/	0	-9	-5
CCOC(=O)c1c(S(=O)(=O)N2CCC(C)CC2)c(C)n(C)c1C	44*	0	1	-1
Cc1ccc2[nH]c(=O)c(CN(Cc3nnnn3C3CCCC3)C3CCCCC3)cc2c1	1	1	0	0
Cc1cc(=O)oc2cc(OCC(=O)N3CC(C)OC(C)C3)ccc12 (stereo not given)	-1	0	1	0
O=C(C1CCCN1S(=O)(=O)c1ccccc1[N+](=O)[O-])N1CCc2ccccc2C1 (stereo not given)	/	0	3	2
COc1ccc(S(=O)(=O)N2CCCCCC2)cc1NC(=O)CN(C)Cc1ccc2c(c1)OCO2	/	-1	41*	61*
Cc1ccc2sc(NC(=O)CN3C(=O)CCC3=O)nc2c1C	0	0	50*	7
CCc1ccc(C2C(=O)c3ccccc3C2=O)cc1	16*	0	3	-13
Cc1cccc(/C=N/NC(=O)c2c(-c3ccccc3)noc2C)c1O	16*	-9	-3	-5
Cc1cccc2c3c([nH]c12)C(=O)CC(C)(C)S3	-1	-21	-1	-1
CCCCCn1cnc2c(=S)nc(N)[nH]c21	-20	-1	75*	81*
NC(=O)c1c(N)[nH]c(C(=O)c2ccccc2)c1-c1ccccn1	/	/	0	6
COc1ccc(-c2[nH]ncc2N=Nc2cc(C)cc(C)c2)cc1	2	0	-1	55*
Cc1oc2cc(OCC(=O)O)ccc2c(=O)c1Oc1ccccc1	-1	-1	3	1
CCCc1sc(N/N=C/c2ccccn2)nc1-c1ccc(Br)cc1	25*	0	0	-2
Cc1cc(NC(=O)c2ccc(NS(=O)(=O)c3ccccc3F)cc2)no1	/	0	1	-8
O=C(OC12CCCN(C1)/C(=C/c1cccnc1)C2)c1ccccc1 (stereo not given)	/	0	3	1
CC(=O)Cn1c(=O)c2c(nc3n2CCCN3Cc2ccccc2)n(C)c1=O	35*	0	-2	1
O=C(Nc1nc2c(F)cc(F)cc2s1)C1CCN(C(=O)c2ccc(F)cc2)CC1	3	0	68*	-7
O=c1c2c3nc4ccccc4nc3n(Cc3ccccc3)c2ncn1Cc1ccco1	/	-25	46*	48*
COC(=O)c1ccc2nc(-c3ccco3)c(Cc3ccc(C)cc3)n2c1	/	-13	44*	52*
